Rows were chosen to be rich in hits. Some 4.6% of all compounds tested hit in one or more screens of this group.
TRHR ag: activates the human TRH receptor | TRHR cells, calcium flux fluo-8, FDSS agonist mode | P34981 | actives 0.18% (n = 360,000) | activation, % at 2 µM; note: 0% is about no effect
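Fluo-8-loaded TRHR cells; 10 s baseline, compound added, kinetic Ca2+ fluorescence read 1/s, agonist mode.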
D1 potentiator: enhances dopamine response at the human D1 receptor; AID 504651; actives 0.036% (n = 360,000); P21728; potentiation, % at 10 µM; HEK293 TREx D1 cells, calcium flux, dopamine EC20 potentiation; in the data active = potentiation above about 30%; note: 0% is about no effect
Target sequence (P21728 whole entry, looked up): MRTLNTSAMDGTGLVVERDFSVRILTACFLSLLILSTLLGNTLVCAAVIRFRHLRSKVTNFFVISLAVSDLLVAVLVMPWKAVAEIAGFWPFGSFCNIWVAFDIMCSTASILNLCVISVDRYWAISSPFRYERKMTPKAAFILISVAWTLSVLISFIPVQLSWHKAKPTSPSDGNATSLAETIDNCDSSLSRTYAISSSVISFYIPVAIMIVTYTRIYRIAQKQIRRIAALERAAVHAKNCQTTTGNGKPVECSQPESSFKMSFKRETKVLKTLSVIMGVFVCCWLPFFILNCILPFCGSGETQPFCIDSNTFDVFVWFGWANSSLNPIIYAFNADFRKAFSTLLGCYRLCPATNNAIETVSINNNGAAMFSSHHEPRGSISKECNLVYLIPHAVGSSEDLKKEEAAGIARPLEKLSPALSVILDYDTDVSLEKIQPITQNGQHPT
TRHR enhancer: TRH receptor (human) allosteric enhancement. P34981. TRHR cells, fluo-8 calcium fluorescence, EC20 TRH enhancement. enhancement, % at 2 µM. actives 0.66% (n = 360,000); in the data active = enhancement above about 30%; note: 0% is about no effect
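Enhancer read-out: after compound pinning and an initial kinetic agonist-mode read, an EC20 of TRH (10 nM final) was injected and fluo-8 calcium signal (Ex 480/Em 530) followed at 1 s/cycle for 100 cycles in TRHR-expressing cells.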
D1 antagonist: human D1 dopamine receptor antagonism; actives 3.2% (n = 360,000); HEK293 TREx D1 cells, calcium flux, dopamine EC80; active compounds read low; AID 504652; activity change, negative = inhibition, % at 10 µM; P21728; in the data active = activity change below about -30%; note: % is set by controls: 0 for no effect and ±100 for the full control effect
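Cells carrying a force-coupled, tetracycline-inducible human D1 receptor report calcium flux. Each well gets a 10 s baseline, compound with 180 s monitoring, then an EC80 dopamine stimulus with a second 180 s kinetic read.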
D1 ag: agonists of human D1 dopamine receptor; actives 1% (n = 360,000); AID 504660; activation, % at 2 µM; HEK293 T-REx D1 cells, calcium flux, agonist mode; note: 0% is about no effect
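Inducible HEK293 T-REx D1 cells, force-coupled to calcium signalling, were plated at 4000 cells/well with tetracycline and held overnight at 30 C. After no-wash calcium dye loading, compound-evoked calcium rise over 180 s flagged agonists.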
Active calls of the source: *; ! = repeats disagree. Cut-off read from the data, not from the text of the source, unless noted: active = activation above about 30%; inactive = the rest.

For Cc1cccc(NC(=O)CSc2nnc(-c3ccco3)o2)c1C the results were TRHR ag -0.5, D1 potentiator 1.8, TRHR enhancer -3.2, D1 antagonist 1.1 and D1 ag 0.5.
CCN(C(=O)COC(=O)c1ccccc1NCCO)c1cccc2ccccc12 was read as TRHR ag 0.1, D1 potentiator -3.2, TRHR enhancer -12.7, D1 antagonist -42.6* and D1 ag 1.6.
For Cc1nn(CCC(=O)NCc2ccc(N(C)C)cc2)c(=O)c2nn(-c3ccccc3)c(C)c12 the results were TRHR ag 0.5, D1 potentiator 5.0, TRHR enhancer -2.5, D1 antagonist -31.4*! and D1 ag 0.0.
Cn1/c(=N/N=C/c2ccc([N+](=O)[O-])cc2)sc2ccccc21 was read as TRHR ag -0.6, D1 potentiator 3.2, TRHR enhancer -1.5, D1 antagonist 3.2 and D1 ag 30.4*.
Screening COc1ccc(S(=O)(=O)Oc2ccc3ccccc3c2)cc1 returned TRHR ag 0.4, D1 potentiator -12.2, TRHR enhancer -5.0, D1 antagonist -39.2* and D1 ag 13.1.
For O=C(CCc1nc2ccccc2c(=O)[nH]1)NCc1ccccn1 the results were TRHR ag 0.2, D1 potentiator -15.0, TRHR enhancer 0.2, D1 antagonist -30.4* and D1 ag 0.9.
O=[N+]([O-])c1ccc(N2CCN(C(=S)Nc3cccc(F)c3)CC2)cc1 was read as TRHR ag 0.7, D1 potentiator -4.0, TRHR enhancer -2.6, D1 antagonist -37.6* and D1 ag 12.2.
Screening CC(=O)N1CCCc2cc(S(=O)(=O)N3CCCC(C(=O)NCc4ccccc4Cl)C3)ccc21 (stereo not given) returned TRHR ag 0.6, D1 potentiator -9.4, TRHR enhancer -5.3, D1 antagonist -42.2*! and D1 ag 0.8.
For COC(=O)c1cc(S(=O)(=O)NCCN2CCN(c3ccccc3F)CC2)c[nH]1 the results were TRHR ag 1.3, D1 potentiator -10.7, TRHR enhancer 3.0, D1 antagonist -42.5* and D1 ag 4.1.
Screening CC1CC(Nc2ccccc2)c2ccccc2N1C(=O)c1ccncc1 (stereo not given) returned TRHR ag -0.3, D1 potentiator 0.8, TRHR enhancer 31.3*, D1 antagonist 0.8 and D1 ag 0.6.
For C/C(=N/NC(=O)c1ccc2c(c1)OCCO2)c1ccc([N+](=O)[O-])cc1 the results were TRHR ag -0.8, D1 potentiator -7.8, TRHR enhancer -3.5, D1 antagonist -52.0* and D1 ag 1.2.
For CCOC(=O)C(Cc1ccc(O)cc1)NC(=O)CCc1c[nH]c2ccccc12 (stereo not given) the results were TRHR ag 2.8, D1 potentiator -2.6, TRHR enhancer 6.5, D1 antagonist -15.7 and D1 ag 37.4*.
CCOC(=O)c1c(C)[nH]c(C)c1S(=O)(=O)NCC(=O)NCc1ccc(C)cc1 was read as TRHR ag -0.3, D1 potentiator -0.8, TRHR enhancer -1.3, D1 antagonist -2.3 and D1 ag 4.0.
COc1ccccc1-n1c(=O)n(C)c2c(C(N)=O)nc(-c3cc(OC)c(OC)c(OC)c3)nc21 was read as TRHR ag -0.3, D1 potentiator -2.3, TRHR enhancer -1.8, D1 antagonist 6.1 and D1 ag 1.6.
Cc1[nH]c2ccccc2c1CN1CCC(Cc2ccccc2)CC1 was read as TRHR ag -3.2, D1 potentiator 0.8, TRHR enhancer 0.8, D1 antagonist -62.5* and D1 ag 90.1*.
COc1ccc(CC(=O)Oc2ccccc2Cl)cc1S(=O)(=O)N1CCOCC1 was read as TRHR ag -0.3, D1 potentiator -2.0, TRHR enhancer 4.7, D1 antagonist 9.4 and D1 ag 4.4.
`COc1cc(OC)c(NC(=O)CSc2nc3ccncc3[nH]2)cc1Cl` gave TRHR ag -0.8, D1 potentiator -3.6, TRHR enhancer 2.5, D1 antagonist -21.2 and D1 ag 6.5.
Cc1cccnc1NC(=O)C1CCN(S(=O)(=O)c2ccc3c(c2)CCC(=O)N3)CC1 was read as TRHR ag 0.4, D1 potentiator 1.9, TRHR enhancer -2.2, D1 antagonist -42.6* and D1 ag 0.2.
For CN1C(=O)c2ccccc2Sc2ccc(NC(=O)NCc3ccc(Cl)cc3)cc21 the results were TRHR ag 0.2, D1 potentiator -1.8, TRHR enhancer 2.9, D1 antagonist 1.8 and D1 ag -1.2.
For Cc1ccc(C)c(OCc2cc(C(=O)N(C)Cc3ccccn3)no2)c1 the results were TRHR ag 0.0, D1 potentiator 5.5, TRHR enhancer -3.9, D1 antagonist -44.5* and D1 ag 8.8.
Screening Cc1ccc(C2=Nc3ccccc3NC(c3ccncc3)=N2)cc1 returned TRHR ag -2.6, D1 potentiator 1.1, TRHR enhancer 12.3, D1 antagonist -2.7 and D1 ag 0.7.
`CCn1c(=O)c2sccc2n2c(CCCC(=O)Nc3ccc(Oc4ccccc4)cc3)nnc12` gave TRHR ag -0.1, D1 potentiator -0.1, TRHR enhancer 8.3, D1 antagonist -3.3 and D1 ag 3.7.
For Cc1ccc(C)c(NC(=O)CSc2nnc(-c3ccco3)o2)c1 the results were TRHR ag -0.3, D1 potentiator -1.7, TRHR enhancer 32.2*, D1 antagonist 6.4 and D1 ag 0.7.
Screening Cn1c(=O)c2c(nc(SCC(=O)Nc3ccccc3F)n2Cc2ccccc2F)n(C)c1=O returned TRHR ag -0.6, D1 potentiator -0.3, TRHR enhancer -2.5, D1 antagonist -1.4 and D1 ag 0.4.
For COc1ccccc1C1NC(=O)c2n[nH]c(-c3cccs3)c21 (stereo not given) the results were TRHR ag -0.3, D1 potentiator -0.5, TRHR enhancer 19.8, D1 antagonist 23.7 and D1 ag 1.4.
For Cc1cc(NS(=O)(=O)c2ccc(NC(=O)/C=C/c3ccc(Br)cc3)cc2)no1 the results were TRHR ag 0.1, D1 potentiator 0.5, TRHR enhancer 4.3, D1 antagonist -5.8 and D1 ag 4.7.
For CCOc1ccc(NC(=O)C2CCCN(c3nnc(-n4c(C)ccc4C)s3)C2)cc1 (stereo not given) the results were TRHR ag -1.8, D1 potentiator -3.1, TRHR enhancer -1.9, D1 antagonist -8.8 and D1 ag -2.2.
For O=c1c2cc(NC(=S)NC3CCCC3)ccc2nc2n1CCCCC2 the results were TRHR ag -0.1, D1 potentiator -4.7, TRHR enhancer 4.5, D1 antagonist 12.6 and D1 ag 1.9.
Cc1ccc2nc(CCl)[n+]([O-])c(-c3ccccc3)c2c1 was read as TRHR ag 1.1, D1 potentiator -7.0, TRHR enhancer 5.3, D1 antagonist -38.1* and D1 ag 2.9.
Screening O=C(CSc1nc(-c2ccccc2)ns1)N1CCOCC1 returned TRHR ag -0.4, D1 potentiator 1.4, TRHR enhancer 3.8, D1 antagonist 14.8 and D1 ag 4.3.
